# Data: PubChem BioAssay AID1745849 (National Center for Advancing Translational Sciences (NCATS), 2022)
# Hit rate of the full screen: of about 2,100 compounds, about 320 (15%) were called active. Inconclusive results (about 52%) are left out. The call rests on the fitted dose curve; in most records, active means well fitted cell-killing curve with a large enough effect; inconclusive means small, poorly fitted or top-dose-only effect, or effect the other way; inactive means flat fitted curve, though single readings scatter. This is one part of the list. Entries that show only a call come without a potency.
# Assay: Viability Counterscreen for CMV-Luciferase Assay of Inhibitors of ATXN expression; further: nearly all actives have a fitted effect of over 55% in size
# Conditions: HEK-293 CMV-luciferase cells viability, protease fluorescence, 24 h
# Method in brief: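 HEK-293 cells stably expressing a CMV-luciferase reporter were exposed to compounds at several concentrations for 24 hr at 37 degree C. Viability was read as Gly-Phe-AFC fluorescence (25 uM final, 30 min). SteadyGlo luminescence was then measured after 5 min.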
# Potency means the concentration at half of the fitted maximal effect.
row,Compound,Potency
1,O=c1cnnc(N/N=C/c2ccccn2)[nH]1,1.58 µM (active)
2,CC1(C)Cc2c(ccc3ccccc23)C2=C(C(=O)N3CCCC3)C(=O)C(=O)N21,inactive
3,Cc1ccc(-c2nc3ccc(Cl)cn3c2CC(C)(C)C)cc1,inactive
4,COc1cccc(-c2cc3nc(-c4ccccc4)cc(N4CCN(C(=O)c5ccoc5)CC4)n3n2)c1,inactive
5,CN(C)C(=O)c1cccc(-c2cnc3c(NC=O)cc(-c4ccc(F)cc4)cn23)c1,inactive
6,CC(Sc1ccc(Cl)cc1)C(=O)NNC(=O)c1ccccc1O (stereo not drawn),inactive
7,Cn1nccc1C(=O)N1CCCC(C(=O)c2cccc3ccccc23)C1 (stereo not drawn),inactive
8,Cc1cccc(N2CCN(C(=O)CNC(=O)Cc3ccccc3)CC2)c1C,inactive
9,COc1ccc(/C=C2\SC(=S)N(CCCC(=O)NNC(=O)c3ccccc3O)C2=O)cc1,20 µM (active)
10,CCc1nc2c(OCCOc3ccc(F)cc3)cccn2c1N(C)C(=O)c1ccco1,inactive
11,CCN(CC)CCNc1ccc(CO)c2sc3ccccc3c(=O)c12,25.1 µM (active)
12,Cc1occc1C(=O)N/N=C/c1c(O)ccc2ccccc12,inactive
13,NC(=S)n1[nH]c(-c2ccc([N+](=O)[O-])cc2)c(N=Nc2cccc(Cl)c2)c1=O,14.1 µM (active)
14,CCCc1cc(C(=O)Nc2ccc(C(=O)c3ccc(C)cc3)cc2)n(C)n1,inactive
15,NC(=O)c1cccc(-c2ccnc3c2CC(C(=O)Nc2cccc(C(F)(F)F)c2)O3)c1 (stereo not drawn),inactive
16,C/C(=N\NC(=O)COc1cccc(C)c1)c1ccc2ccccc2c1O,inactive
17,O=C(Nc1ccc(Cl)cc1)Nc1ccc(N2CCCC2)c(S(=O)(=O)Nc2ccccc2Cl)c1,7.94 µM (active)
18,O=C(/C=C/c1ccccc1)NC(=S)NNC(=O)c1cnccn1,10 µM (active)
19,CCOC(=O)COc1ccc(Br)cc1/C=C/c1[nH]c(=O)[nH]c(=O)c1[N+](=O)[O-],inactive
20,CCOC(=O)C1CCN(C(=O)c2c(C)oc3c2C(=O)c2ccccc2C3=O)CC1,15.8 µM (active)
21,O=[N+]([O-])c1ccc(O)c(/C=N\N=C2c3ccccc3-c3ccccc32)c1,10 µM (active)
22,C/C(=C\C(=O)c1ccc(Br)cc1)NNC(=O)c1ccc(O)cc1,12.6 µM (active)
23,CC(Oc1ccc(F)cc1)C(=O)Nc1nc(-c2ccccn2)cs1 (stereo not drawn),7.94 µM (active)
24,COc1ccc(-c2csc3ncnc(Sc4nnnn4C)c23)cc1,inactive
25,CCOC(=O)C1CCN(c2ncnc3c2cnn3-c2ccc(Cl)cc2)CC1,inactive
26,Cc1ccccc1NC(=O)CSc1n[nH]c(-c2ccccn2)n1,20 µM (active)

row,Compound,Potency
1,O=C(Nc1nc(-c2ccccn2)cs1)c1ccccc1-n1cnnn1,7.94 µM (active)
2,COc1ccc(C(=O)Nc2nc(-c3ccc(S(=O)(=O)N4CCOCC4)cc3)cs2)cc1,inactive
3,O=C(Nc1ccc(N2CCN(C(=O)c3ccco3)CC2)c(Cl)c1)c1cccs1,28.2 µM (active)
4,Oc1ccc(C[C@@H]2CNCCN2CCc2cc(C(F)(F)F)cc(C(F)(F)F)c2)cc1,inactive
5,O=C(N/N=C/c1ccccc1O)C1CCCC1,inactive
6,COc1cc(C(=O)OC(C)C(=O)N2CCc3ccccc3C2)ccc1OCC(=O)N1CCOCC1 (stereo not drawn),inactive
7,O=C(C1CCC(CNS(=O)(=O)c2cccc3nsnc23)CC1)N1CC=C(c2ccccc2)CC1 (stereo not drawn),inactive
8,Cc1cc(C2=NNC(=NC3CC3)SC2)c(C)n1-c1ccccc1F,inactive
9,COc1cccc(CNCCc2c[nH]c3ccccc23)c1OCc1ccc(F)cc1,inactive
10,Cc1c(OCC(=O)NC2CC(C)(C)NC(C)(C)C2)ccc2c1oc(=O)c1ccccc12,inactive
11,O=C(/C=C/c1ccc(Cl)cc1)Nc1ccc(CN2CCOCC2)cc1,inactive
12,CCc1nc2ccccc2c(C(=O)OCC(=O)Nc2ccc(NC(C)=O)cc2)c1C,inactive
13,CC(C)Nc1nc(NC(C)C)nc(N(C#N)CCOc2ccc(Cl)cc2Cl)n1,inactive
14,COc1ccc(-c2cc(C3CCN(c4ccc(C(C)=O)cc4[N+](=O)[O-])CC3)[nH]n2)cc1,14.1 µM (active)
15,O=C(c1ccoc1)N1CCN(c2cc(-c3ccco3)nc3cc(-c4ccccc4)nn23)CC1,inactive
16,COc1ccc(N2CCN(c3cc(C)nc4ccc(OC)cc34)CC2)cc1,inactive
17,CCc1noc(C)c1C(=O)N1CCSC1=Nc1cccc(Cl)c1C,inactive
18,CCn1cc(C(=O)NCCCN2CCCC(C)C2)c(=O)c2cc(S(=O)(=O)N3CCc4ccccc4C3)ccc21 (stereo not drawn),inactive
19,C=CCN(C(=O)CSc1nc2c(sc3ccccc32)c(=O)n1CCN(CC)CC)c1ccccc1,20 µM (active)
20,COCCCNC1=C(Cl)C(=O)c2ccccc2C1=O,25.1 µM (active)
21,O=C(CSc1nc2ncc(Cl)cc2[nH]1)Nc1cccc(F)c1,inactive
22,C[C@@H]1CC=C[C@@H]2[C@H]1C(=O)N(Cc1ccccc1)[C@H]2c1ccccc1Br,inactive
23,O=C(CSc1nnc(-c2ccc(Br)cc2)o1)Nc1cccc(C(=O)O)c1,inactive
24,Cc1ccc(C(=O)COC(=O)c2ccc3c(c2)C(=O)N(c2cccc4ncccc24)C3=O)cc1,22.4 µM (active)
25,Cc1cccc(OCCSc2nc3ncnc(N)c3[nH]2)c1,inactive
26,CCN1CCS/C1=C\C=C\C1=[N+](CC)CCS1,15.8 µM (active)

row,Compound,Potency
1,COc1ccc(Nc2oc(COc3ccccc3OC)nc2C#N)cc1,inactive
2,CC(C)(C)c1ccc(Oc2ccc(N)cc2)cc1,inactive
3,Cc1cc(C)nc(/N=C(\N)Nc2ccc(OCc3ccccc3)cc2)n1,inactive
4,CCCCOc1ccccc1NC(=O)c1scc2c1OCCO2,inactive
5,CC(C)=CCc1ccc(O)c(=O)cc1C(C)C,inactive
6,COC(=O)C1=C(C)N(c2ccc(Cl)c(Cl)c2)C(=O)C1,inactive
7,OCC1(CCOc2ccccc2)CCN(CC2=Cc3cc(Cl)ccc3OC2)CC1,inactive
8,O=C(c1c(F)cccc1F)N1CCCC(c2nc(-c3ccc(Cl)cc3)no2)C1 (stereo not drawn),inactive
9,CN(c1ccc(OCC(=O)N2CCN(c3ccc(F)cc3)CC2)cc1)S(=O)(=O)c1cccs1,inactive
10,Cc1ccc(S(=O)(=O)N2CCc3ccccc3CC2)cc1,inactive
11,Cc1cc(C)c(C(O)c2ncc(-c3cccc4ccccc34)[nH]2)c(C)c1 (stereo not drawn),inactive
12,CCCOc1ccc(C(=O)NC(=S)NNC(=O)c2c(-c3ccccc3)noc2C)cc1,inactive
13,COc1cccc(/C=C2/SC(=S)N(CCCC(=O)Nc3ccc(O)cc3)C2=O)c1,3.98 µM (active)
14,COCc1ccc(CN2CCC(C(=O)Nc3cccc(-c4cccc(Cl)c4)c3)CC2)o1,17.8 µM (active)
15,CCc1ccc(CNC(=O)c2cc3c(C)nc4ccccc4c3o2)cc1,inactive
16,CC1CC2(C)Oc3ccccc3CC2C(C)C1CNCCCN(C)C (stereo not drawn),35.5 µM (active)
17,CC(=O)NC(C)c1cc(Cl)c2cccnc2c1O (stereo not drawn),inactive
18,Cc1cc(N2CCN(c3nc(-c4ccccc4)cs3)CC2)c2ccccc2n1,inactive
19,Cc1cc(C)nc(NNS(=O)(=O)c2ccc(F)c(Cl)c2)n1,inactive
20,OCCN(Cc1ccccc1)CC(O)COc1ccc(-c2ccccc2)cc1 (stereo not drawn),inactive
21,CCOC(=O)c1c(NC(=O)CSc2nnnn2-c2ccccc2)sc2c1CC(C)(C)NC2(C)C,inactive
22,COc1cc(N)ccc1Nc1c2ccccc2nc2ccccc12,14.1 µM (active)
23,CCc1ccc(C(O)c2ncc(-c3cccc(C(F)(F)F)c3)[nH]2)cc1 (stereo not drawn),inactive
24,Cc1nn(-c2ccccc2)c(N2CCCC2)c1/C=N/NC(=O)c1cc2ccccc2cc1O,inactive
25,COc1ccc(CC2C(=O)NC(C)C(=O)N(C)C3Cc4ccc(cc4)Oc4cc(ccc4O)CC(C(=O)NC(C)C(=O)NC(C)C(=O)N2C)N(C)C3=O)cc1 (stereo not drawn),0.316 µM (active)
26,CCOC(=O)[C@H]1[C@H]2COc3ccc(OC)cc3[C@@H]2N2C(=O)c3cc(OC)c(OC)cc3NC(=O)[C@@]12C,inactive

row,Compound,Potency
1,Cc1cccc(/C=N/NC(=O)c2cccc(Cl)c2)n1,inactive
2,COc1cc2ccnc(Cc3cccc(OC)c3OC)c2cc1OC,inactive
3,Cc1ccc(-c2cc(C(=O)NCCCN3CCOCC3)no2)cc1,inactive
4,Clc1cccc(-c2nc(NCc3cccnc3)c3ccccc3n2)c1,inactive
5,O=C(Nc1nc(-c2ccc(S(=O)(=O)N3CCOCC3)cc2)cs1)c1ccccc1,inactive
6,CCC(C)(C)c1ccc(Oc2ccc(N)cc2)cc1,inactive
7,Cc1cc(OCC(=O)Nc2ccc(Br)cc2)cc2c1C(=O)CC(C)(C)O2,inactive
8,Cc1nnc(SC(C)C(=O)Nc2ccc(Cl)cn2)n1Cc1ccccc1 (stereo not drawn),inactive
9,COc1cccc(/C=N/NC(=O)c2cc(-c3ccccn3)nc3ccccc23)c1O,2.82 µM (active)
10,COc1cc2cc(C(=O)NC(C)c3cccc4ccccc34)c(N)nc2cc1OC (stereo not drawn),inactive
11,c1ccc(Nc2nc(N3CCCCC3)nc(N3CCNCC3)n2)cc1,inactive
12,Cc1cc(/C=N/n2c(COc3ccccc3)nc3ccccc3c2=O)c(O)c([N+](=O)[O-])c1,12.6 µM (active)
13,Cc1nc2ncnn2c(N2CCN(c3cccc(C(F)(F)F)c3)CC2)c1C,inactive
14,CCCCNC(=O)C1(C)CCCCN1Cc1ccccc1-c1ccccc1 (stereo not drawn),inactive
15,COc1ccc(NC(=O)N2CCN(c3nc(-c4cccc(OC)c4)cs3)CC2)cc1,inactive
16,CC(=O)C(=Cc1cccc(C#N)c1)C(=O)c1ccccc1,22.4 µM (active)
17,CC(C)(C)c1ccc(OCCCC(=O)NNC(=O)c2ccccc2O)cc1,25.1 µM (active)
18,CCCC1CCC(c2ccc(C(=O)NN)cc2)CC1 (stereo not drawn),inactive
19,COc1cc(OC)c(C(=O)C=Cc2ccc(OC)c(OC)c2)c(OC)c1,20 µM (active)
20,COc1ccc(C(=O)/C=C/c2ccc(OC3CSC3)cc2)cc1OC,inactive
21,C=CCc1cccc(/C=N/NC(=O)CNc2ccccc2)c1O,inactive
22,CC(C)(C)c1ccc(NC(=O)N2CCCN(c3c(Cl)cncc3Cl)CC2)cc1,inactive
23,COc1ccc(Br)cc1C(=O)Nc1ccccc1N1CCN(C(=O)c2ccccc2)CC1,inactive
24,O=C(Nc1cccc(Br)c1)Oc1cccc2cccnc12,inactive
25,O=C(NC(Nc1ncc(S(=O)(=O)c2ccc([N+](=O)[O-])cc2)s1)(C(F)(F)F)C(F)(F)F)c1ccc(Cl)cc1,10 µM (active)
